ssDAF-12 act – activators of S. stercoralis DAF-12 nuclear receptor; HEK293 ssDAF-12/GRIP1 lit1-tk-luc reporter, luminescence; % of 3 µM dafachronic acid response; activation, % at 6.8 µM; 370,000 compounds, 1% hits; AID 652126;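 active = activation above the mean over all tested compounds plus 3 SD, cut at about 0.9% in these data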;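 note: 0% = DMSO-only wells and 100% = 3 µM delta7-dafachronic acid wells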
DAX1 inh-1 – DAX1 (NR0B1) inhibition, primary screen | HEK293T StAR-luciferase reporter, SF-1/DAX-1 repression relief | inhibition, % at 6.8 µM | 370,000 compounds, 1.1% hits;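 active = inhibition above the mean over all tested compounds plus 3 SD, cut at about 3.6% in these data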;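 note: 0% = DAX-1 cells with DMSO and 100% = cells lacking DAX-1 with DMSO; higher inhibition means more luminescence from relief of DAX-1 repression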
SMARCA2 activ – activators of SMARCA2 function | 370,000 compounds, 1% hits | MG213 cells, MMTV-luciferase reporter, dexamethasone, overnight | activation, % at 9.1 µM; in the data active = activation above about 7.8%;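 note: 0% = vehicle wells and 100% = reference activator wells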
DAX1 inh-2 – inhibitors of human orphan nuclear receptor DAX1 (NR0B1). P51843. HEK293 Gal4-DAX1 luciferase reporter, luminescence. inhibition, % at 6.75 µM. 340,000 compounds, 0.99% hits. AID 504766;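 active = inhibition above the mean over all tested compounds plus 3 SD, cut at about 4.2% in these data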;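 note: 0% = DAX1-transfected cells with DMSO and 100% = empty-vector control cells with DMSO; inhibition shows as a rise in luminescence from relieved DAX1 repression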
Target sequence (P51843 207-470 limits assumed): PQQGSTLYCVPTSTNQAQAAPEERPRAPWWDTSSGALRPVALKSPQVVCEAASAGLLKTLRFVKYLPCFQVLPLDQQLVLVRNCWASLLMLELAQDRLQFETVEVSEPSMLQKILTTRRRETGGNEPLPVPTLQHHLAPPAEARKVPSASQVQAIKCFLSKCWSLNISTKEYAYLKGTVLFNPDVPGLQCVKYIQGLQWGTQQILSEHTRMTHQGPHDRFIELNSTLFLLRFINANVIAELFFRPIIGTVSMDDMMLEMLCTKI
hgDAF-12 ag – activates the H. glycines DAF-12 receptor ligand-binding domain | HEK293 GAL4-hgDAF12 UAS-luciferase reporter, agonist luminescence; normalized to butyrate control | activation, % at 6.8 µM | 370,000 compounds, 1.8% hits;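 active = activation above a cutoff set at the mean of all screened compounds plus 3 SD, cut at about 10% in these data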;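 note: 0% = DMSO wells and 100% = sodium butyrate wells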
hcDAF12 agonist – activators of H. contortus DAF-12 nuclear receptor; activation, % at 6.8 µM; 370,000 compounds, 1.4% hits; HEK293 hcDAF-12 lit1-tk-luc reporter, luminescence; 0% DMSO, 100% Δ7-dafachronic acid; AID 652067;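 active = activation above the mean of all tested compounds plus 3 SD, cut at about 5.5% in these data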;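 note: 100% = response to 3 µM Δ7-dafachronic acid high control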
hgDAF12 ag – hgDAF-12 agonism, confirmation assay; HEK293 GAL4-hgDAF12 luciferase reporter, agonist mode; percent of butyrate response; AID 743050; 3,300 compounds, 80% hits; shares compounds with hgDAF-12 ag; activation, % at 6.8 µM;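 active = mean activation over triplicate wells above the hit cutoff derived from the earlier primary screen, cut at about 11% in these data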;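 note: 0% = DMSO low control and 100% = 2 mM sodium butyrate high control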
LXR ag 2 – activates human LXR-beta, counter-screen for DAF-12 agonists. HEK293 Gal4-LXR luciferase reporter, 24 h. activation, % at 6.8 µM. shares compounds with hgDAF-12 ag. 3,300 tested, under 10 active;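 active = mean activation of the triplicate above a set limit carried over from the primary screen, none filed active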
Numbers without * were called inactive. Rows were chosen to be rich in hits. Some 4.8% of all compounds tested hit in one or more screens of this group.

How did Cc1ccc(-c2nc3ccccc3s2)cc1NC(=S)NC(=O)c1cccc2ccccc12 do in these assays?
ssDAF-12 act: 0.4; DAX1 inh-1: 3.1; SMARCA2 activ: 4.0; DAX1 inh-2: 4.4*; hgDAF-12 ag: 16.6*; hcDAF12 agonist: 6.0*; hgDAF12 ag: 12.1*; LXR ag 2: 0.9

What do the screens show for `COc1cccc(CN(C)C(=O)c2ccc(N3CCCC3)c([N+](=O)[O-])c2)c1`?
ssDAF-12 act: -1.0; DAX1 inh-1: -2.4; SMARCA2 activ: -1.7; DAX1 inh-2: -0.3; hgDAF-12 ag: -2.7; hcDAF12 agonist: -2.1

How did COc1ccc(NC(=O)CN(C)C(=O)c2cccc(Oc3ccccc3)c2)cc1 do in these assays?
ssDAF-12 act: -1.9; DAX1 inh-1: -1.1; SMARCA2 activ: -1.9; DAX1 inh-2: -0.2; hgDAF-12 ag: -0.8; hcDAF12 agonist: -2.2

How did Fc1ccc2nc(Nc3ccccc3)sc2c1 do in these assays?
ssDAF-12 act: -0.5; DAX1 inh-1: 2.5; SMARCA2 activ: 2.8; DAX1 inh-2: 2.5; hgDAF-12 ag: 19.1*; hcDAF12 agonist: 3.6; hgDAF12 ag: 14.5*; LXR ag 2: 0.5

Results for CN(C)c1ccc(C(=O)OCC(=O)c2ccc[nH]2)cc1 ?
ssDAF-12 act: 0.2; DAX1 inh-1: 0.2; SMARCA2 activ: 4.4; DAX1 inh-2: 0.5; hgDAF-12 ag: 14.5*; hcDAF12 agonist: 3.9; hgDAF12 ag: 15.2*; LXR ag 2: 0.4

Results for O=C(Nc1ccccc1F)c1ccc(CSc2ncccn2)cc1 ?
ssDAF-12 act: 0.1; DAX1 inh-1: 2.9; SMARCA2 activ: 2.3; DAX1 inh-2: 0.5; hgDAF-12 ag: 16.4*; hcDAF12 agonist: 4.0; hgDAF12 ag: 14.7*; LXR ag 2: 0.6

How did Cc1ccc(C(=O)Nc2ccc3c(c2)CCC3)o1 do in these assays?
ssDAF-12 act: -0.9; DAX1 inh-1: 2.1; SMARCA2 activ: 6.8; DAX1 inh-2: 0.9; hgDAF-12 ag: 16.1*; hcDAF12 agonist: 3.3; hgDAF12 ag: 22.1*; LXR ag 2: 1.0

How did C(=C\c1nc(-c2cccnc2)no1)/c1ccccc1 do in these assays?
ssDAF-12 act: 1.0*; DAX1 inh-1: 2.5; SMARCA2 activ: 3.6; DAX1 inh-2: 1.1; hgDAF-12 ag: 13.3*; hcDAF12 agonist: 2.6; hgDAF12 ag: 12.4*; LXR ag 2: 0.5

Results for Cc1ccc2nc(NC(=O)CCn3cccc3)sc2c1 ?
ssDAF-12 act: -1.7; DAX1 inh-1: 2.7; SMARCA2 activ: 1.1; DAX1 inh-2: 1.9; hgDAF-12 ag: 14.8*; hcDAF12 agonist: 2.1; hgDAF12 ag: 8.8; LXR ag 2: 0.2

How did CC(C)C1CC(C(F)(F)F)n2nc(C(=O)O)cc2N1 (stereo not given) do in these assays?
ssDAF-12 act: -1.9; DAX1 inh-1: 0.1; SMARCA2 activ: -1.4; DAX1 inh-2: -0.7; hgDAF-12 ag: 1.1; hcDAF12 agonist: 0.3

What do the screens show for `CCN(CC)S(=O)(=O)c1ccc(NC(=O)c2ccccc2N(C)S(C)(=O)=O)cc1`?
ssDAF-12 act: -1.6; DAX1 inh-1: -0.9; SMARCA2 activ: -1.0; DAX1 inh-2: -1.4; hgDAF-12 ag: 0.8; hcDAF12 agonist: -0.9

How did CCN(CC)S(=O)(=O)c1ccc(Oc2ccccc2)c(N)c1 do in these assays?
ssDAF-12 act: -0.8; DAX1 inh-1: -1.1; SMARCA2 activ: -2.1; DAX1 inh-2: -1.5; hgDAF-12 ag: -0.6; hcDAF12 agonist: -0.4

Results for COc1ccc(-c2ccc(C(=O)Nc3ccc(Cl)cc3)c3occc23)c(C)c1 ?
ssDAF-12 act: -0.8; DAX1 inh-1: 2.0; SMARCA2 activ: 3.8; hgDAF-12 ag: 17.6*; hcDAF12 agonist: -0.4; hgDAF12 ag: 7.9; LXR ag 2: 0.4

How did O=C(NNC1=C(C(=O)C(F)(F)F)CCC1)c1cccnc1 do in these assays?
ssDAF-12 act: -0.1; DAX1 inh-1: 2.6; SMARCA2 activ: -1.5; DAX1 inh-2: 2.9; hgDAF-12 ag: 3.4; hcDAF12 agonist: 0.1

Screening data from PubChem.
